Results: PubChem BioAssay (NCATS)
Inconclusive results are not listed. A call without a number means that no potency is given here. A number with no mark means an inactive call. Activity calls are given as the source filed them. Calls follow the shape of the dose curve; as a rule, active = well fitted inhibition curve with a large enough effect; inconclusive = small, poorly fitted or top-dose-only effect; inactive = flat fitted curve, though single readings scatter.

Assay: Primary qHTS for inhibitors of nuclear receptor binding SET domain protein 2 (NSD2) in an isogenic RCH-ACV NSD2 p.E1099K mutant (9B) (AID 1645876); also: nearly all actives have a fitted effect of over 70% in size
Details: RCH-ACV (leukaemia line) NSD2 E1099K (9B) viability, CellTiter-Glo, 72 h; series mostly up to 44.9 µM
Potency is read from the fitted curve at half-maximal effect.

Structure (SMILES)	Potency	activity change, negative = viability loss
C=C[C@@]12COC(=O)C(=C)C1[C@@H](O)[C@H](C(=C)C(=O)OC)[C@@H](OC(=O)C(=C)CO)C2 (stereo not given in full)	8930 nM (active)	–
C[C@@H]1O[C@@H](O[C@H]2[C@@H](OC(=O)[C@]34CCC(C)(C)CC3C3=CCC5[C@@]6(C)C[C@H](O)[C@H](O[C@@H]7O[C@H](C(=O)O)[C@@H](O)[C@H](O)[C@H]7O)[C@@](C)(C(=O)O)C6CC[C@@]5(C)[C@]3(C)CC4)OC[C@H](O)[C@@H]2O)[C@H](O)[C@H](O)[C@H]1O[C@@H]1OC[C@@H](O)[C@H](O)[C@H]1O (stereo not given in full)	–	-12% [at 9.23 µM]
CC1=CC(=O)CC(C)(C)[C@@]1(O)CC[C@@H](C)O[C@@H]1O[C@H](CO)[C@@H](O)[C@H](O)[C@H]1O	inactive	–
COC(=O)CCc1cc2ccoc2c(OC)c1O[C@@H]1O[C@H](CO)[C@@H](O)[C@H](O)[C@H]1O	inactive	–
C=C[C@H]1[C@H](O[C@@H]2O[C@H](CO)[C@@H](O)[C@H](O)[C@H]2O)OC=C(C(=O)OC)[C@H]1CC(=O)O	inactive	–
C=CC1(C)C=C2CCC3C(C)(C)C(O[C@@H]4O[C@@H](CO)[C@H](O)[C@H]4O)CCC3(C)C2CC1O[C@@H]1O[C@H](C)[C@H](O)[C@H](O)[C@H]1O (stereo not given in full)	inactive	–
CC(=O)C1=CCC2C3CCC4CC(O[C@@H]5O[C@H](CO)[C@@H](O[C@@H]6O[C@@H](C)[C@H](O)[C@@H](O)[C@H]6O)[C@H](O)[C@H]5O[C@@H]5O[C@H](CO)[C@@H](O)[C@H](O)[C@H]5O)CCC4(C)C3CCC12C (stereo not given in full)	inactive	–
C=C1C[C@@]23CCC4[C@@](C)(CCC[C@@]4(C)C(=O)OC)C2CC[C@@H]1C3 (stereo not given in full)	inactive	–
C=C(C(=O)O)[C@H]1C[C@]2(C)[C@@H](O)CC[C@]23O[C@H]1C[C@@H]3C	inactive	–
CC(=O)O[C@H]1C[C@@](O)(C(C)C)C2[C@@H](OC(=O)c3ccc(O)cc3)C[C@@]3(C)O[C@H]3C[C@]21C (stereo not given in full)	inactive	–
C[C@H](N)C(=O)N[C@@H](Cc1ccc(O)cc1)C(=O)N1CCC[C@H]1C(=O)NCC(=O)N[C@@H](CCCCN)C(=O)N[C@@H](Cc1ccccc1)C(N)=O	–	0.961% [at 9.23 µM]
CCn1cc(NC(=S)Nc2cc(Cl)ccc2OC)c(C(N)=O)n1	inactive	–
CO[C@H]1/C=C/C=C/C=C/C[C@H](OC(=O)[C@@H](C)NC(=O)C2CCCCC2)[C@H](C)[C@@H](O)/C(C)=C/CCc2cc(O)cc(c2)NC(=O)C1	342 nM (active)	–
C=CC(C)(C)C12C=C(OC)C(=O)N3C(C(C)C)C(=O)NC31N(OC)c1ccccc12 (stereo not given)	inactive	–
O=C(O)Cc1cn(C2OCC(O)C(O)C2O[C@@H]2O[C@H](CO)[C@@H](O)[C@H](O)[C@H]2O)c2ccccc12 (stereo not given in full)	inactive	–
CC1CCC2C(C)(C)[C@@H](O)CC[C@]2(C)C12Cc1c(O)cc3c(c1O2)CN(C(CCC(=O)O)C(=O)O)C3=O (stereo not given in full)	inactive	–
CC(C)(O)c1ccc2c(c1)C(O)C[C@H]1[C@](C)(C(=O)O)CCC[C@]21C (stereo not given in full)	inactive	–
COC(=O)[C@@H](O)[C@H]1[C@@]2(C)CC3(O)[C@@H](C(=O)[C@H]2O)[C@]24O[C@]25CC(=O)O[C@@H](c2ccoc2)[C@]5(C)CCC4[C@]13C (stereo not given in full)	inactive	–
CC1(C)CC2=C3C=CC4C5(C)CCC(O)C(C)(C)C5CCC4(C)C3(C)CCC2(C)C(O)C1 (stereo not given)	inactive	–
CC(=O)N1CCc2ccc(O)c(OC3OC(COC4OCC(O)(CO)C4O)C(O)C(O)C3O)c2C1Cc1ccc(O)cc1 (stereo not given)	inactive	–
COc1c2c(c(C)c3c1C(=O)OC3)OC1(C)CC(O)C34OC(OC)(CC(OC(C)=O)C3(C)C1C2)OC4(C)C (stereo not given)	inactive	–
CC1(C)CC[C@]2(C(=O)O)CC[C@]3(C)C(=CCC4[C@@]5(C)CC[C@H](O[C@@H]6O[C@H](C(=O)O)[C@@H](O[C@@H]7OC[C@@H](O)[C@H](O)[C@H]7O)[C@H](O)[C@H]6O)C(C)(C)C5CC[C@]43C)C2C1O (stereo not given in full)	inactive	–
CC1(C)CC[C@]2(C(=O)O)CC[C@]3(C)C(=CCC4[C@@]5(C)C[C@@H](O)[C@H](O)C(C)(C)C5CC[C@]43C)C2C1 (stereo not given in full)	inactive	–
C=C1CN(Cc2ccc(C(=O)Nc3ccccc3N)cc2)C(=O)c2ccccc21	230 nM (active)	–
CC(=O)OC1C(=O)C2(C)C(O)CC3OCC3(OC(C)=O)C2C(OC(=O)c2ccccc2)C2(O)CC(OC(=O)C(O)C(NC(=O)c3ccccc3)c3ccccc3)C(C)=C1C2(C)C (stereo not given)	5.2 nM (active)	–
